Data on 30 compounds can be found in PubChem BioAssay (Tox21).

A short description of test [1]: qHTS assay to test for compound auto fluorescence at 535 nm (green) in HEK293 cells (AID 720680). (In general: Quantitative high-throughput screening tests each substance at several concentrations.)
Test [2] is described as follows: qHTS assay to test for compound auto fluorescence at 460 nm (blue) in HEK293 cell free culture (AID 720681). In outline: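 Blue fluorescence (Ex 405/Em 460 nm, triamterene-equivalent) was read immediately after pin transfer of compound or DMSO into medium (DMEM, 10% FBS) without cells.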
Test [3] in a line: qHTS assay to test for compound auto fluorescence at 535 nm (green) in HEK293 cell free culture (AID 720682). A digest of the protocol: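 DMEM + 10% FBS, cell-free; cpd or DMSO pinned in; Ex485/Em535 read; output as fluorescein-equivalent signal.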
A short description of test [4]: qHTS assay to test for compound auto fluorescence at 590 nm (red) in HEK293 cell free culture (AID 720683). A digest of the protocol: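 Red-channel autofluorescence of compounds in culture medium (DMEM, 10% FBS), no cells, measured at 540/590 nm. Rose Bengal sodium is the reference fluorophore for equivalence.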
Test [5] can be described thus: qHTS assay to test for compound auto fluorescence at 590 nm (red) in HepG2 cell free culture (AID 720684). A digest of the protocol:
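No cells present: MEM + 10% FBS only. Compound pinned in, red label read (540/590 nm). Activity = fluorescence equivalent to Rose Bengal sodium.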

Test [6] is described as follows: qHTS assay to test for compound auto fluorescence at 460 nm (blue) in HepG2 cell free culture (AID 720685). In outline: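 Cell-free plates of MEM plus 10% FBS received 23 nL compound or DMSO vehicle; blue-channel (405/460 nm) intensity scored against triamterene as reference fluorophore.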
Test [7] is described as follows: qHTS assay to test for compound auto fluorescence at 535 nm (green) in HepG2 cell free culture (AID 720686).
Test [8] can be described thus: qHTS assay to test for compound auto fluorescence at 460 nm (blue) in HepG2 cells (AID 720687). A digest of the protocol: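 Blue-channel autofluorescence (Ex/Em 405/460 nm, triamterene-equivalent) was measured after 1 hr compound exposure at 37 C, 5% CO2. Cells were HepG2, plated overnight at 37 C in MEM plus 10% FBS.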
Test [9] has as its target Glucocorticoid receptor (Homo sapiens) (UniProt P04150). In words: qHTS assay to identify small molecule agonists of the glucocorticoid receptor (GR) signaling pathway (AID 720691; active = well fitted activation curve with a large enough effect in the signal ratio in the repeat runs, not every such curve was filed as active; the % refers to the signal ratio). In outline:
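A HeLa cervical cancer line expressing GR and a glucocorticoid response element-driven beta-lactamase gene is treated with compounds for 18 h; LiveBLAzer B/G FRET substrate is then applied and fluorescence read.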

Test [10] has the same target. In words: qHTS assay to identify small molecule antagonists of the glucocorticoid receptor (GR) signaling pathway (AID 720692; active = well fitted inhibition curve with a large enough effect in the signal ratio in the repeat runs, not every such curve was filed as active; the % refers to the signal ratio; also: potency is read from the fitted curve at half-maximal effect). In outline:
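GRE-bla HeLa line, dex-stimulated (5 nM final). Compound exposure 18 h, 37 C. Beta-lactamase FRET read after 2 h RT substrate.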

Values joined by “and” are separate entries in the source; they are usually repeats but may differ in a detail not shown here. Equal values may be shown once. Results filed as inconclusive are left out. Active and inactive are the calls of the source. Unless noted, calls follow the shape of the dose curve; as a rule, active = well fitted curve in the direction sought with a large enough effect in the repeat runs; inconclusive = weak or mixed curves; inactive = flat fitted curve, though single readings scatter.

Sequence of Glucocorticoid receptor (Homo sapiens) (P04150 whole entry, looked up): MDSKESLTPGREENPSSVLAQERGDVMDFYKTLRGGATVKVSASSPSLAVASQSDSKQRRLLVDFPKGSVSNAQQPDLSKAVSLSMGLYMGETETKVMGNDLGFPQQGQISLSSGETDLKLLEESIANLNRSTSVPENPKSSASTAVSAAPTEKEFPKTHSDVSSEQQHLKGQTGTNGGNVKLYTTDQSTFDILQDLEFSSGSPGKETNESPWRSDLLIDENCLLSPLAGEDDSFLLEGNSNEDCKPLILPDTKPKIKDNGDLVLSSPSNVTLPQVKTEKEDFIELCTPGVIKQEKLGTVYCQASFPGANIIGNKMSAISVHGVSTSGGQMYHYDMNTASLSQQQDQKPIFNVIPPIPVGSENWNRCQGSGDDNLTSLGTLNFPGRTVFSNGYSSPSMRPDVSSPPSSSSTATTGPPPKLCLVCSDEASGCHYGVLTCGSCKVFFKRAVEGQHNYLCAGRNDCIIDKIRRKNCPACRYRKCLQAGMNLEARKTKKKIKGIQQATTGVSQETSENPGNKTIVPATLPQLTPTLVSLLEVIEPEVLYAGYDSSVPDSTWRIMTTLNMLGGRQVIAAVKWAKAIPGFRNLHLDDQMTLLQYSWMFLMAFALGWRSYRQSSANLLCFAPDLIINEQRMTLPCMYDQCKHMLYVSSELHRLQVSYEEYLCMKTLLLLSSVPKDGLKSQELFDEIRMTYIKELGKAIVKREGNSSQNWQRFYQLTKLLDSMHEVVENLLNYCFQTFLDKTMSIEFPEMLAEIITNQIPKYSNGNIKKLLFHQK

In the case of `CC(C)=CCl`, the result in test [1], in [2], in test [3], in [4], in test [5] and in test [6] was inactive. Further, the call in test [7], in test [8] and in [9] was inactive. In addition, in test [10], the Potency entry is “inactive”.

Take `CC(=O)CCC=C(C)C`: the compound was called inactive in test [1], in test [2], in [3], in test [4], in test [5] and in test [6]. Besides, the result in test [7], in [8] and in [9] was inactive. Moreover, the Potency entry in test [10] is “inactive”.

On to `C=C(C)C(=O)OCC(C)C`, for which the compound was called inactive in [1], in test [2], in test [3], in [4], in [5] and in test [6]. Moreover, in test [8], the result was inactive.

For `CC1(C)S[C@@H]2[C@H](NC(=O)COc3ccccc3)C(=O)N2[C@H]1C(=O)O`, the call in test [1], in test [2], in test [3], in test [4], in test [5] and in test [6] was inactive. For the same compound, the outcome in test [7], in test [8] and in test [9] was inactive.

As for `CN/C(=C\[N+](=O)[O-])NCCSCc1csc(CN(C)C)n1`, the result in test [1], in test [2], in test [3], in test [4], in test [5] and in [6] was inactive. For the same compound, the call in [7], in test [8] and in test [9] was inactive. Further, in [10], the Potency entry is “inactive”.

With `CCCCCCCCCCCCCCCCO`, the compound was classed as inactive in [1], in test [2], in test [3], in test [4], in [5] and in test [6]. For the same compound, the compound was called inactive in test [7] and in test [8]. The Potency result in test [10] is “inactive”.

As to `C=CCCCCCCCCC(=O)O`, the result in [1], in [2], in [3], in [4], in [5] and in test [6] was inactive. For the same compound, the outcome in test [8] and in test [9] was inactive. Moreover, the Potency entry in test [10] was “inactive”.

As to `Clc1ccccn1`, the compound was called inactive in test [1], in test [2], in [3], in test [4], in test [5] and in test [6]. Further, the compound was classed as inactive in test [7] and in test [8].

In the case of `COc1cc(OC)c(C(=O)CCCN2CCCC2)c(OC)c1`, the outcome in [1], in [2], in test [3], in [4], in test [5] and in [6] was inactive. In addition, the compound was classed as inactive in [8] and in [9]. For the same compound, in [10], the Potency result is “inactive”.

For `COc1ccc(C)cc1N`, the call in test [1], in test [2], in test [3], in [4], in [5] and in test [6] was inactive. For the same compound, the compound was called inactive in test [7] and in test [8]. For the same compound, the Potency entry in test [10] was “inactive”.

Turning to `CC(C)(C)c1cc(Cc2cc(C(C)(C)C)c(O)c(C(C)(C)C)c2)cc(C(C)(C)C)c1O`, the outcome in test [1], in [2], in test [4], in test [5], in test [7] and in test [8] was inactive. The Potency entry in [10] was “inactive”.

Take `c1ccc(Oc2ccccc2)cc1`: the outcome in test [1], in [2], in test [4], in test [5], in test [7] and in test [8] was inactive. The Potency result in test [10] is “inactive”.

As for `CNC(=S)N(C)C`, the compound was called inactive in test [1], in [2], in test [4], in test [5], in [6] and in test [8]. In [10], the Potency entry is “inactive”.

Regarding `CC1(C)OC[C@@H]2O[C@@]3(C(=O)O)OC(C)(C)O[C@H]3[C@@H]2O1`, the outcome in test [1], in [2], in test [4], in test [5], in [6] and in [7] was inactive. Besides, the compound was classed as inactive in test [8].

As to `CCNc1ccccc1`, the call in test [1], in test [2], in test [4], in [5], in [7] and in test [8] was inactive.

`O=C(OCC1CCC2OC2C1)C1CCC2OC2C1` (stereo unspecified): the compound was called inactive in test [1], in test [2], in test [4], in test [5], in [7] and in [8]. Besides, the compound was called inactive in test [9]. The Potency result in test [10] is “inactive”.

For `CCCCC(C=O)CC` (stereo unspecified), the outcome in test [1], in test [2], in test [4], in [5], in [6] and in test [7] was inactive. Moreover, the compound was called inactive in test [8]. Besides, in [10], the Potency entry is “inactive”.

Consider `C[C@]12CC[C@@H]3c4ccc(O)cc4CC[C@H]3[C@@H]1C[C@@H](O)[C@@H]2O`, for which the result in test [1], in [2], in test [4], in test [5], in [6] and in [8] was inactive. In [9], the outcome was inactive. Further, the Potency in test [10] is 12 µM (active) and 38.9 µM (active).

In the case of `CCCCOC(=O)c1ccc(N)cc1`, the call in test [1], in test [2], in test [4], in test [5], in test [7] and in test [8] was inactive. Moreover, the result in test [9] was inactive. Besides, the Potency result in [10] was “inactive”.

As for `C=CC[N+](C)(C)CC=C`, the outcome in [1], in [2], in test [4], in test [5], in test [7] and in test [8] was inactive. In addition, in test [10], the Potency entry was “inactive”.

In the case of `N[C@H](Cc1c[nH]c2ccccc12)C(=O)O`, the outcome in test [1], in [2], in test [4], in [5], in test [6] and in [7] was inactive. In test [8], the call was inactive.

As to `OC1C(O)C(O)C(O)C(O)C1O` (stereo unspecified), the outcome in test [1], in [2], in test [4], in test [5], in test [6] and in test [8] was inactive.

Regarding `CCOC(=O)n1ccn(C)c1=S`, the compound was classed as inactive in [1], in test [2], in test [4], in test [5], in [7] and in test [8]. In addition, the compound was called inactive in test [9]. In test [10], the Potency entry is “inactive”.

`N#Cc1ccccc1`: the result in test [1], in [2], in [4], in test [5], in [7] and in test [8] was inactive. Further, in test [10], the Potency entry was “inactive”.

On to `COCCOC(=O)c1ccccc1C(=O)OCCOC`, for which the compound was called inactive in test [1], in [2], in test [4], in test [5], in test [6] and in test [7]. Besides, the call in test [8] and in [9] was inactive. Besides, the Potency result in test [10] is “inactive”.

As for `CN1C(=O)CC[C@H]1c1cccnc1`, the result in test [1], in test [2], in [4], in test [5] and in test [8] was inactive.

For the compound `C=C(C)CNCC`, the result in [1], in test [2], in test [4], in test [5] and in test [8] was inactive. Besides, the Potency entry in [10] is “inactive”.

For `Nc1nc(N)nc(-c2ccccc2)n1`, the result in test [1], in test [2], in test [4], in [5], in test [6] and in [7] was inactive. The outcome in test [8] was inactive. Also, the Potency entry in test [10] was “inactive”.

For the compound `CCCCCCC=O`, the call in test [1], in [2], in test [4], in test [5], in test [6] and in test [7] was inactive. The result in test [8] was inactive. For the same compound, the Potency result in test [10] is “inactive”.

Take `CC(C)CCCCCCCOC(=O)CCCCC(=O)OCCCCCCCC(C)C`: the compound was called inactive in test [1], in test [2], in [4], in test [5], in test [6] and in test [7]. The outcome in [8] and in test [9] was inactive. In addition, in test [10], the Potency result is “inactive”.
